# Read-outs that look alike come from different tables or passages of the source.
# Legend:
# AAK1 = tested on: AAK1; parameters: species or system human, MV4-11 + K-562 + COLO205 + SK-N-BE2 + OVCAR-8; conditions: read-out: apparent Kd, compound concentrations: 100 nM and 1000 nM (sheet 'Samples'), n = 1
# BMP2K = tested on: BMP2K; parameters: species or system human, MV4-11 + K-562 + COLO205 + SK-N-BE2 + OVCAR-8; conditions: read-out: apparent Kd, compound concentrations: 100 nM and 1000 nM (sheet 'Samples'), n = 1
# CLK1 = tested on: CLK1; parameters: species or system human, MV4-11 + K-562 + COLO205 + SK-N-BE2 + OVCAR-8; conditions: read-out: apparent Kd, compound concentrations: 100 nM and 1000 nM (sheet 'Samples'), n = 1
# CLK4 = tested on: CLK4; parameters: species or system human, MV4-11 + K-562 + COLO205 + SK-N-BE2 + OVCAR-8; conditions: read-out: apparent Kd; compound concentrations: 100 nM and 1000 nM (sheet 'Samples'), CATDS: 1.78351826711012E-2; n = 1
# CSNK2A1;CSNK2A3 = tested on: CSNK2A1;CSNK2A3; parameters: species or system human, MV4-11 + K-562 + COLO205 + SK-N-BE2 + OVCAR-8; conditions: read-out: apparent Kd, compound concentrations: 100 nM and 1000 nM (sheet 'Samples'), n = 1
# CSNK2A2 = tested on: CSNK2A2; parameters: species or system human, MV4-11 + K-562 + COLO205 + SK-N-BE2 + OVCAR-8; conditions: read-out: apparent Kd, compound concentrations: 100 nM and 1000 nM (sheet 'Samples'), n = 1
# FLT4 = tested on: FLT4; parameters: species or system human, MV4-11 + K-562 + COLO205 + SK-N-BE2 + OVCAR-8; conditions: read-out: apparent Kd, compound concentrations: 100 nM and 1000 nM (sheet 'Samples'), n = 1
# GAK = tested on: GAK; parameters: species or system human, MV4-11 + K-562 + COLO205 + SK-N-BE2 + OVCAR-8; conditions: read-out: apparent Kd, compound concentrations: 100 nM and 1000 nM (sheet 'Samples'), n = 1
# GSK3A = tested on: GSK3A; parameters: species or system human, MV4-11 + K-562 + COLO205 + SK-N-BE2 + OVCAR-8; conditions: read-out: apparent Kd, compound concentrations: 100 nM and 1000 nM (sheet 'Samples'), n = 1
# GSK3B = tested on: GSK3B; parameters: species or system human, MV4-11 + K-562 + COLO205 + SK-N-BE2 + OVCAR-8; conditions: read-out: apparent Kd, compound concentrations: 100 nM and 1000 nM (sheet 'Samples'), n = 1
# MELK = tested on: MELK; parameters: species or system human, MV4-11 + K-562 + COLO205 + SK-N-BE2 + OVCAR-8; conditions: read-out: apparent Kd, compound concentrations: 100 nM and 1000 nM (sheet 'Samples'), n = 1
# NUAK1 = tested on: NUAK1; parameters: species or system human, MV4-11 + K-562 + COLO205 + SK-N-BE2 + OVCAR-8; conditions: read-out: apparent Kd, compound concentrations: 100 nM and 1000 nM (sheet 'Samples'), n = 1
# PAK4 = tested on: PAK4; parameters: species or system human, MV4-11 + K-562 + COLO205 + SK-N-BE2 + OVCAR-8; conditions: read-out: apparent Kd, compound concentrations: 100 nM and 1000 nM (sheet 'Samples'), n = 1
# PRKAG1 = tested on: PRKAG1; parameters: species or system human, MV4-11 + K-562 + COLO205 + SK-N-BE2 + OVCAR-8; conditions: read-out: apparent Kd, compound concentrations: 100 nM and 1000 nM (sheet 'Samples'), n = 1
# Q6ZSR9 = Q6ZSR9 (human, UniProt Q6ZSR9); parameters: species or system MV4-11 + K-562 + COLO205 + SK-N-BE2 + OVCAR-8; conditions: read-out: apparent Kd, compound concentrations: 100 nM and 1000 nM (sheet 'Samples'), n = 1
# RET = tested on: RET; parameters: species or system human, MV4-11 + K-562 + COLO205 + SK-N-BE2 + OVCAR-8; conditions: read-out: apparent Kd, compound concentrations: 100 nM and 1000 nM (sheet 'Samples'), n = 1
# SIK2 = tested on: SIK2; parameters: species or system human, MV4-11 + K-562 + COLO205 + SK-N-BE2 + OVCAR-8; conditions: read-out: apparent Kd, compound concentrations: 100 nM and 1000 nM (sheet 'Samples'), n = 1
# PKN1 = tested on: PKN1; parameters: species or system human, MV4-11 + K-562 + COLO205 + SK-N-BE2 + OVCAR-8; conditions: read-out: apparent Kd; compound concentrations: 100 nM and 1000 nM (sheet 'Samples'), CATDS: 1.0348059231995501E-2; n = 1
# PKN3 = tested on: PKN3; parameters: species or system human, MV4-11 + K-562 + COLO205 + SK-N-BE2 + OVCAR-8; conditions: read-out: apparent Kd; compound concentrations: 100 nM and 1000 nM (sheet 'Samples'), CATDS: 9.8185291638943593E-3; n = 1
# Sequence of Q6ZSR9 (Q6ZSR9 whole entry, looked up): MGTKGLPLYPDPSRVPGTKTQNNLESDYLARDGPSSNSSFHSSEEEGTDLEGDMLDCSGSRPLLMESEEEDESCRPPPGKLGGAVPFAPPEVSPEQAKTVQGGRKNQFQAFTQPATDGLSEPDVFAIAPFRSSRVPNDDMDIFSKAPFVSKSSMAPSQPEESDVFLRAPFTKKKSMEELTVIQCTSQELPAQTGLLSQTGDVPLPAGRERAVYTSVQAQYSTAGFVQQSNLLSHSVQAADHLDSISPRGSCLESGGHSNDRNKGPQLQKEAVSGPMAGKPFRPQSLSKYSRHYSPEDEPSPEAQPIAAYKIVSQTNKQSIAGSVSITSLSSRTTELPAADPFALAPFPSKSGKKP
smiles,measurement,setting,value
COc1ccc(Nc2ncc(C#N)c(Nc3ccccc3C(N)=O)n2)cc1N1CCN(C)CC1.Cl [GSK1558669A],potency estimated from few doses,AAK1; CATDS: 1.0489274011292E-2,0.164 µM
same,potency estimated from few doses,BMP2K; CATDS: 9.7460630022759408E-3,0.204 µM
same,potency estimated from few doses,CLK1; CATDS: 1.6853937375741E-2,0.052 µM
same,potency estimated from few doses,CLK4,0.0464 µM
same,potency estimated from few doses,CSNK2A1;CSNK2A3; CATDS: 3.32003717220812E-2,0.0157 µM
same,potency estimated from few doses,CSNK2A2; CATDS: 5.84237607609163E-2,0.00702 µM
same,potency estimated from few doses,FLT4; CATDS: 6.1594984322683802E-2,0.00655 µM
same,potency estimated from few doses,GAK; CATDS: 7.1387437274862903E-3,0.65 µM
same,potency estimated from few doses,GSK3A; CATDS: 2.2002232250464899E-2,0.0311 µM
same,potency estimated from few doses,GSK3B; CATDS: 2.1185466534455601E-2,0.0333 µM
same,potency estimated from few doses,MELK; CATDS: 6.9590061702447499E-3,0.733 µM
same,potency estimated from few doses,NUAK1; CATDS: 1.9495800971078701E-2,0.039 µM
same,potency estimated from few doses,PAK4; CATDS: 1.03985583586522E-2,0.168 µM
same,potency estimated from few doses,PRKAG1; CATDS: 1.48267658268137E-2,0.0685 µM
same,potency estimated from few doses,Q6ZSR9; CATDS: 1.17172228407674E-2,0.121 µM
same,potency estimated from few doses,RET; CATDS: 1.6777420038619099E-2,0.0525 µM
same,potency estimated from few doses,SIK2; CATDS: 3.5509703257123403E-2,0.0141 µM
CCOC(=O)N1CCC(n2cnc(-c3ccc(F)cc3)c2-c2ccnc(N)n2)CC1 [SB-219952],potency estimated from few doses,AAK1; CATDS: 1.33097974797153E-2,0.454 µM
same,potency estimated from few doses,BMP2K; CATDS: 1.0000193686827899E-2,0.867 µM
same,potency estimated from few doses,CLK1; CATDS: 1.18597213826205E-2,0.578 µM
same,potency estimated from few doses,CSNK2A1;CSNK2A3; CATDS: 1.2357704080210899E-2,0.529 µM
same,potency estimated from few doses,CSNK2A2; CATDS: 1.08103941261705E-2,0.715 µM
same,potency estimated from few doses,FLT4; CATDS: 1.0948126782386601E-2,0.694 µM
same,potency estimated from few doses,GAK; CATDS: 1.8528073728162099E-2,0.245 µM
same,potency estimated from few doses,GSK3A; CATDS: 1.9129432777521899E-2,0.232 µM
same,potency estimated from few doses,GSK3B; CATDS: 1.5651651675632799E-2,0.331 µM
same,potency estimated from few doses,MELK; CATDS: 7.6939005676200604E-3,1.97 µM
same,potency estimated from few doses,NUAK1; CATDS: 9.2511282375558092E-3,1.07 µM
same,potency estimated from few doses,PAK4; CATDS: 1.1415940389083201E-2,0.63 µM
same,potency estimated from few doses,PKN1,0.795 µM
same,potency estimated from few doses,PKN3,0.909 µM
same,potency estimated from few doses,PRKAG1; CATDS: 1.03550294618252E-2,0.794 µM
same,potency estimated from few doses,Q6ZSR9; CATDS: 1.30827275923428E-2,0.47 µM
same,potency estimated from few doses,RET; CATDS: 1.35684167881036E-2,0.436 µM
same,potency estimated from few doses,SIK2; CATDS: 1.0490419954407099E-2,0.769 µM
Cc1ccc(Nc2ccnc(Nc3ccc4c(c3)CS(=O)(=O)C4)n2)cc1O.Cl [GW579362A],potency estimated from few doses,AAK1; CATDS: 3.1485270896706399E-2,1.06 µM
same,potency estimated from few doses,BMP2K; CATDS: 2.75119720973705E-2,1.64 µM
same,potency estimated from few doses,CSNK2A1;CSNK2A3; CATDS: 3.1042037667094801E-2,1.1 µM
same,potency estimated from few doses,CSNK2A2; CATDS: 3.7509924473465302E-2,0.666 µM
same,potency estimated from few doses,FLT4; CATDS: 3.6167271282575603E-2,0.729 µM
same,potency estimated from few doses,RET; CATDS: 5.0599670871917801E-2,0.349 µM
O=C1N=C(Nc2ccccc2)S/C1=C\c1ccc2ncccc2c1 [RO4493940-000],potency estimated from few doses,CSNK2A1;CSNK2A3; CATDS: 0.36155727747203598,0.291 µM
same,potency estimated from few doses,CSNK2A2; CATDS: 0.44448936869789302,0.203 µM
